A short description of assay [1]: NCI Yeast Anticancer Drug Screen. Data for the rad50 strain (AID 155).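 Further: 0% = growth of vehicle-only cultures of the same strain.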 Particulars: S. cerevisiae rad50 strain growth inhibition, active compounds read high. The gist of the method:
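Vehicle-treated cultures provide the reference for the growth inhibition reported for compound-exposed, repair-deficient yeast.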

A short description of assay [2]: NCI Yeast Anticancer Drug Screen. Data for the mec2-1 strain (AID 157). The conditions noted are these: S. cerevisiae mec2-1 strain, active compounds read high. The gist of the method:
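Readout is yeast growth inhibition, normalised to vehicle-treated controls, in the mec2-1 strain exposed to compound.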

Assay [3] in a line: NCI Yeast Anticancer Drug Screen. Data for the sgs1 mgt1 strain (AID 161).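 Further: 0% = growth of cultures given vehicle only.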 Particulars: S. cerevisiae sgs1 mgt1 strain, active compounds read high. The gist of the method:
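Yeast cells carrying a defined DNA-repair defect were exposed to test compounds. Growth inhibition was measured relative to vehicle-treated controls.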

Assay [4] can be described thus: NCI Yeast Anticancer Drug Screen. Data for the bub3 strain (AID 167). The conditions noted are these: S. cerevisiae bub3 mutant strain, active compounds read high. The gist of the method: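 Mutant yeast screening strain plus compound; vehicle-treated cultures serve as the 0% inhibition reference.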
Assay [5] in a line: NCI Yeast Anticancer Drug Screen. Data for the mlh1 rad18 strain (AID 175). The conditions noted are these: S. cerevisiae mlh1 rad18 strain growth inhibition, active compounds read high. The procedure, abridged:
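Test agents were incubated with a yeast strain of defined genotype (DNA damage repair defect). Inhibition of growth was derived by comparison with vehicle-exposed cultures.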

Assay [6] can be described thus: NCI Yeast Anticancer Drug Screen. Data for the cln2 rad14 strain (AID 165).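 Further: 0% = growth equal to vehicle treated cultures.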 The conditions noted are these: S. cerevisiae cln2 rad14 strain, active compounds read high. The procedure, abridged: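 Relative to vehicle controls, growth inhibition of compound-treated cln2 rad14 yeast was recorded.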
[7] abbreviates: at 5.0 µM (retest, dose inferred, filed as 0.5).
Where [8] appears, read: at 50.0 µM (retest, dose inferred, filed as 5.0).

Compounds without any hit were thinned out: in the full panel of roughly 79,000, 15% have a hit. Values without a mark were called inactive. Activity calls are given as the source filed them. No stated cut-off is given here; in the data, active means growth inhibition above about 70%; inactive means the rest.

Regarding `CC(=O)c1ccc2c(c1)CCc1ccccc1-2`, the growth inhibition in assay [1] (setting [7]) is 2%; in assay [1] (setting [8]), 85% (active); in assay [1] (at 50.0 µM), 12.5%; in assay [2] (setting [7]), -33%; in assay [2] (setting [8]), 49%; in assay [2] (at 50.0 µM), -8.9%. Also, the growth inhibition was 2% in assay [3] (setting [7]); 55% in assay [3] (setting [8]); 36.1% in assay [3] (at 50.0 µM); 45% in assay [4] (setting [7]); 89% (active) in assay [4] (setting [8]); 30.4% in assay [4] (at 50.0 µM). Further, the growth inhibition in assay [5] (setting [7]) is 1%; in assay [5] (setting [8]) it was 79% (active); in assay [5] (at 50.0 µM), 15.9%.
Consider `O=C1C=CC(=O)N1c1ccccc1`, for which the growth inhibition is 95% (active) in assay [1] (setting [7]); 98% (active) in assay [1] (setting [8]); 99.3% (active) in assay [1] (at 50.0 µM); 99% (active) in assay [2] (setting [7]); 99% (active) in assay [2] (setting [8]); 99.7% (active) in assay [2] (at 50.0 µM). For the same molecule, the growth inhibition in assay [3] (setting [7]) was 94% (active); in assay [3] (setting [8]), 99% (active); in assay [3] (at 50.0 µM), 99.4% (active); in assay [6] (setting [7]), 94% (active); in assay [6] (setting [8]), 99% (active); in assay [6] (at 50.0 µM) it was 99% (active). The growth inhibition in assay [4] (setting [7]) is 99% (active); in assay [4] (setting [8]), 99% (active); in assay [4] (at 50.0 µM), 99.2% (active); in assay [5] (setting [7]), 90% (active); in assay [5] (setting [8]), 99% (active); in assay [5] (at 50.0 µM) it was 99.2% (active).
On to `O=C(Cc1nc2cc(Cl)c(Cl)cc2nc1CC(=O)c1ccccc1)c1ccccc1`, for which the growth inhibition in assay [1] (setting [7]) was -7%; in assay [1] (setting [8]) it was 93% (active); in assay [1] (at 50.0 µM), 96.4% (active); in assay [2] (setting [7]), -9%; in assay [2] (setting [8]) it was 76% (active); in assay [2] (at 50.0 µM) it was 96.8% (active). Further, the growth inhibition in assay [3] (setting [7]) was -9%; in assay [3] (setting [8]), 84% (active); in assay [3] (at 50.0 µM), 96.8% (active); in assay [4] (setting [7]), -4%; in assay [4] (setting [8]) it was 90% (active); in assay [4] (at 50.0 µM), 96.5% (active). For the same molecule, the growth inhibition in assay [5] (setting [7]) was -9%; in assay [5] (setting [8]) it was 93% (active); in assay [5] (at 50.0 µM) it was 96% (active).
As to `CCCOS(=O)(=O)c1ccccc1`, the growth inhibition is 14% in assay [1] (setting [7]); 1% in assay [1] (setting [8]); 0.7% in assay [1] (at 50.0 µM); 19% in assay [2] (setting [7]); 38% in assay [2] (setting [8]); 12.3% in assay [2] (at 50.0 µM). The growth inhibition was -7% in assay [3] (setting [7]); 4% in assay [3] (setting [8]); 10.1% in assay [3] (at 50.0 µM); 38% in assay [6] (setting [7]); 35% in assay [6] (setting [8]); -2.2% in assay [6] (at 50.0 µM). Besides, the growth inhibition is 23% in assay [4] (setting [7]); 42% in assay [4] (setting [8]); -1.4% in assay [4] (at 50.0 µM); 11% in assay [5] (setting [7]); 32% in assay [5] (setting [8]); 14.3% in assay [5] (at 50.0 µM).
With `Cc1ccccc1NC(=O)Cc1csc2[n+]1C(=O)/C(=C/c1ccc([N+](=O)[O-])cc1)S2`, the growth inhibition in assay [1] (setting [7]) was 22%; in assay [1] (setting [8]) it was 28%; in assay [1] (at 50.0 µM), 15.7%; in assay [2] (setting [7]) it was 29%; in assay [2] (setting [8]), 33%; in assay [2] (at 50.0 µM), -6.7%. Moreover, the growth inhibition in assay [3] (setting [7]) was -14%; in assay [3] (setting [8]), -4%; in assay [3] (at 50.0 µM), 39.6%; in assay [6] (setting [7]), -2%; in assay [6] (setting [8]), 7%; in assay [6] (at 50.0 µM), -27.7%. Moreover, the growth inhibition is 25% in assay [5] (setting [7]), 37% in assay [5] (setting [8]) and 20.5% in assay [5] (at 50.0 µM).
Take `CC1(C)OCC(COC(c2ccccc2)(c2ccccc2)c2ccccc2)O1` (stereo not drawn): the growth inhibition is -7% in assay [1] (setting [7]); 14% in assay [1] (setting [8]); 21.1% in assay [1] (at 50.0 µM); -6% in assay [2] (setting [7]); 12% in assay [2] (setting [8]); 4.65% in assay [2] (at 50.0 µM). In addition, the growth inhibition in assay [3] (setting [7]) is -9%; in assay [3] (setting [8]), 2%; in assay [3] (at 50.0 µM), -0.5%; in assay [6] (setting [7]), -4%; in assay [6] (setting [8]), 16%; in assay [6] (at 50.0 µM), -33%. The growth inhibition in assay [4] (setting [7]) was -2%; in assay [4] (setting [8]), 63%; in assay [4] (at 50.0 µM), 40.2%; in assay [5] (setting [7]) it was -5%; in assay [5] (setting [8]), 28%; in assay [5] (at 50.0 µM) it was 43.6%.
Turning to `S=c1[nH]c(=S)c2[nH]c(=S)[nH]c2[nH]1`, the growth inhibition in assay [1] (setting [7]) is -1%; in assay [1] (setting [8]), 0%; in assay [2] (setting [7]), 2%; in assay [2] (setting [8]), 6%; in assay [3] (setting [7]) it was 5%; in assay [3] (setting [8]) it was 11%. In addition, the growth inhibition in assay [6] (setting [7]) was -13%; in assay [6] (setting [8]) it was -13%; in assay [4] (setting [7]), 6%; in assay [4] (setting [8]), 6%; in assay [5] (setting [7]), -23%; in assay [5] (setting [8]), -23%.
As for `COC(=O)c1ccc(Cl)c(NN)c1`, the growth inhibition was 49% in assay [1] (setting [7]); 66% in assay [1] (setting [8]); 90.4% (active) in assay [1] (at 50.0 µM); 29% in assay [2] (setting [7]); 59% in assay [2] (setting [8]); 92.8% (active) in assay [2] (at 50.0 µM). Also, the growth inhibition in assay [3] (setting [7]) was 86% (active); in assay [3] (setting [8]), 98% (active); in assay [6] (setting [7]), 61%; in assay [6] (setting [8]), 99% (active); in assay [4] (setting [7]), 93% (active); in assay [4] (setting [8]), 99% (active). Also, the growth inhibition in assay [5] (setting [7]) is 38%; in assay [5] (setting [8]), 42%; in assay [5] (at 50.0 µM), 88.7% (active).
`C/C(=N\NC(=S)N(C)C)c1ccccn1`: the growth inhibition was 94% (active) in assay [1] (setting [7]); 98% (active) in assay [1] (setting [8]); 92% (active) in assay [2] (setting [7]); 99% (active) in assay [2] (setting [8]); 93% (active) in assay [3] (setting [7]); 99% (active) in assay [3] (setting [8]). Also, the growth inhibition in assay [3] (at 50.0 µM) was 88.6% (active); in assay [6] (setting [7]), 91% (active); in assay [6] (setting [8]), 97% (active); in assay [6] (at 50.0 µM), 89.3% (active); in assay [4] (setting [7]), 95% (active); in assay [4] (setting [8]), 99% (active). Besides, the figures for the growth inhibition in assay [4] (at 50.0 µM), in assay [5] (setting [7]) and in assay [5] (setting [8]) were 88.7% (active), 95% (active) and 98% (active), respectively.
As for `CCCC(=O)c1ccc([N+](=O)[O-])o1`, the growth inhibition in assay [1] (setting [7]) was 13%; in assay [1] (setting [8]), 98% (active); in assay [2] (setting [7]), 7%; in assay [2] (setting [8]), 99% (active); in assay [3] (setting [7]), 15%; in assay [3] (setting [8]) it was 99% (active). Moreover, the growth inhibition was 4% in assay [6] (setting [7]); 98% (active) in assay [6] (setting [8]); 16% in assay [4] (setting [7]); 100% (active) in assay [4] (setting [8]); 1% in assay [5] (setting [7]); 98% (active) in assay [5] (setting [8]).
As for `CC1=NN(c2ccccc2)C(=O)C1(Br)Br`, the growth inhibition in assay [1] (setting [7]) is 37%; in assay [1] (setting [8]) it was 64%; in assay [1] (at 50.0 µM) it was 92.7% (active); in assay [2] (setting [7]), 44%; in assay [2] (setting [8]) it was 71% (active); in assay [2] (at 50.0 µM), 94% (active). In addition, the growth inhibition in assay [3] (setting [7]) was 23%; in assay [3] (setting [8]) it was 99% (active); in assay [6] (setting [7]), 43%; in assay [6] (setting [8]), 99% (active); in assay [4] (setting [7]), 49%; in assay [4] (setting [8]), 98% (active). Besides, the growth inhibition was 32% in assay [5] (setting [7]), 58% in assay [5] (setting [8]) and 93.3% (active) in assay [5] (at 50.0 µM).
Take `CCCCCCN(CCCCCC)CCCNc1nccc2ccccc12`: the growth inhibition was 4% in assay [1] (setting [7]); 62% in assay [1] (setting [8]); 78.5% (active) in assay [1] (at 50.0 µM); -4% in assay [2] (setting [7]); 14% in assay [2] (setting [8]); 36.5% in assay [2] (at 50.0 µM). In addition, the growth inhibition was -4% in assay [6] (setting [7]); 13% in assay [6] (setting [8]); 56.5% in assay [6] (at 50.0 µM); 5% in assay [4] (setting [7]); 72% (active) in assay [4] (setting [8]); 84% (active) in assay [4] (at 50.0 µM). The growth inhibition is 10% in assay [5] (setting [7]), 64% in assay [5] (setting [8]) and 77% (active) in assay [5] (at 50.0 µM).

The values are drawn from PubChem BioAssay (NCI).
